mIDH1 inhibitor – qHTS for Inhibitors of mutant isocitrate dehydrogenase 1 (IDH1): qHTS. Isocitrate dehydrogenase [NADP] cytoplasmic (Homo sapiens), O75874. IDH1-R132H enzyme, NADPH consumption, diaphorase/resazurin fluorescence. Potency, µM (series often up to 76.6 µM), usual class: inhibitors. 0.093% of 390,000 active. AID 602179, 2012; further: nearly all actives have a fitted effect of over 65% in size
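IDH1-R132H (0.5 ug/mL) preincubated 30 min with compound, then NADPH (0.016 mM) and alpha-KG (2 mM) added; 80 min at RT, pH 7.5. Remaining NADPH coupled via diaphorase/resazurin to fluorescence (540/590 nm); concentration-response curves normalized to no-enzyme control.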
Anesthetic bind – qHTS Assay for Identification of Novel General Anesthetics | Ferritin light chain (Equus caballus), P02791 | apoferritin/1-aminoanthracene competitive binding, fluorescence | Potency, µM (series often up to 77.5 µM), actives largely listed as inhibitors | 0.074% of 350,000 active; further: nearly all actives have a fitted effect of over 20% in size
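In PBS, apoferritin at 10 uM is loaded with 1-AMA from a 50% saturated solution. After 10 min of compound exposure at ambient temperature, reduced 535 nm fluorescence indicates probe displacement.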
GALK inh – qHTS Assay for Inhibitors of Human Galactokinase (GALK) | P51570 | Purified GALK, Kinase-Glo residual ATP luminescence | Potency, µM (doses to about 57.5 µM), actives largely listed as inhibitors | 0.007% of 270,000 active
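Galactose (100 uM) and ATP (35 uM) were turned over by 5 nM GALK for 1 h at RT. Kinase-Glo Plus then converted the remaining ATP into a luminescent signal.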
TrxR1 inh – qHTS Assay for Inhibitors of Mammalian Selenoprotein Thioredoxin Reductase 1 (TrxR1): qHTS | Potency, µM (doses to about 114 µM), hits mostly inhibitors | 1% of 390,000 active | Thioredoxin reductase 1, cytoplasmic (Rattus norvegicus), O89049 | recombinant rTrxR1, NADPH fluorescence consumption, selenite substrate; further: nearly all actives have a fitted effect of over 65% in size
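Rat TrxR1 (90 nM in the dispensed reagent) was pre-reduced with 400 uM NADPH for 5 min at room temperature, then incubated with compound for 15 min. After 400 uM selenite was added, NADPH fluorescence (Ex 340/Em 450 nm) was followed for 8 min.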
TrxR1 substrate – qHTS Assay for Substrates of Mammalian Selenoprotein Thioredoxin Reductase 1 (TrxR1): qHTS. Potency, µM (top dose mostly 114 µM). Thioredoxin reductase 1, cytoplasmic (Rattus norvegicus), O89049. 0.01% of 390,000 active. AID 588456, 2011. purified TrxR1 substrate turnover, NADPH consumption readout; further: nearly all actives have a fitted effect of over 50% in size
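Rat TrxR1, dispensed at 90 nM, was prereduced with 400 uM NADPH (final) for 5 min at ~22 deg C, then incubated with compound 15 min before 400 uM selenite. A first-read NADPH fluorescence drop versus no-compound background flagged substrates.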
PKM2 activator – qHTS Assay for Activators of Human Muscle isoform 2 Pyruvate Kinase. AID 1631, 2009. Potency, µM (titrated, usually from 57.5 µM), actives largely listed as activators. purified PKM2, Kinase-Glo ATP luminescence, activation; response scale: 0% is enzyme alone, no compound. 0.34% of 260,000 active; further: nearly all actives have a fitted effect of over 55% in size
Target sequence (P14618 whole entry, looked up, canonical isoform): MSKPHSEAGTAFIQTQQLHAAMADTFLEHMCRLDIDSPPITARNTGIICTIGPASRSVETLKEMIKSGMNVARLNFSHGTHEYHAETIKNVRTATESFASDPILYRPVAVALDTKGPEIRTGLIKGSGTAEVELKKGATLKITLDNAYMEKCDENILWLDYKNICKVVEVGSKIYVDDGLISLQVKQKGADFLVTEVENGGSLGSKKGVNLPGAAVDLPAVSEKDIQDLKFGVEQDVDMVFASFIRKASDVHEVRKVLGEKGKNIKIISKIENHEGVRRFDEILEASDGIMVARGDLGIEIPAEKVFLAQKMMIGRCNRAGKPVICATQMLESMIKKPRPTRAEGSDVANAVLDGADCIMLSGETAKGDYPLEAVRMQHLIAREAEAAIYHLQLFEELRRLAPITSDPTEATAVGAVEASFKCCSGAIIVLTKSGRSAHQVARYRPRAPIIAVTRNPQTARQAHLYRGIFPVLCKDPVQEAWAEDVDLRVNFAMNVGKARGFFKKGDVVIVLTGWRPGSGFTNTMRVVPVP
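hPK-M2, >95% pure; 0.1 mM ADP / 0.5 mM PEP final; imidazole pH7.2 buffer w/ 7 mM MgCl2, 50 mM KCl; 1 h RT; Kinase-Glo lum. Intermediate enzyme activity for dual inhibitor/activator qHTS.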
Each line names hits and unclear results; the compound was inactive in the other large screens. Hits are enriched below; roughly 1.3% of the tested compounds scored in any of these assays. The call rests on the fitted dose curve; in most records, active means well fitted curve in the direction sought with a large enough effect; inconclusive means small, poorly fitted or top-dose-only effect, or another doubt; inactive means no such curve, though single readings can be large; an effect the other way counts as inactive or inconclusive.

Cc1c(C(c2cc(O)ccc2O)c2c(C)n(C)n(-c3ccccc3)c2=O)c(=O)n(-c2ccccc2)n1C	TrxR1 inh 70.8µM (no result: Anesthetic bind, GALK inh, PKM2 activator)
CN(C)c1ccc(/C=C/c2sc3ccccc3[n+]2CCCCI)cc1	TrxR1 inh inconclusive (no result: mIDH1 inhibitor, Anesthetic bind, GALK inh, PKM2 activator)
CS(=O)(=O)N1CCN(/[N+]([O-])=N/Oc2ccc([N+](=O)[O-])cc2[N+](=O)[O-])CC1 (tested in a mixture with another compound)	TrxR1 inh 11.2µM (no result: mIDH1 inhibitor, Anesthetic bind, GALK inh, PKM2 activator)
O=c1c2cc(N3CCOCC3)ccc2[nH]c(=S)n1Cc1ccco1	TrxR1 inh 10µM, PKM2 activator inconclusive
O=C(Nc1sc2c(c1C(=O)Nc1ccccc1)CCC2)c1ccc(Br)cc1	TrxR1 inh 56.2µM (no result: GALK inh, PKM2 activator)
COc1cc2c(cc1OC)C(COc1ccccc1OC)N(C(=O)c1ccc(S(=O)(=O)N3CCCC3)cc1)CC2 (configuration not stated)	none (no result: GALK inh, PKM2 activator)
O=C(CC1Oc2ccccc2NC1=O)NCc1ccccc1 (configuration not stated)	none
CC(=O)NC(Nc1c(C)n(C)n(-c2ccccc2)c1=O)C(Cl)(Cl)Cl (configuration not stated)	TrxR1 inh 56µM
O=C(O)C1C2C=CC(O2)C1C(=O)Nc1ccc(S(=O)(=O)Nc2ccccc2)cc1 (configuration not stated)	Anesthetic bind inconclusive, TrxR1 inh inconclusive, PKM2 activator 28µM
CCOc1ccc(C2C(C(=O)c3ccc(C)o3)=C(O)C(=O)N2CCN2CCOCC2)cc1OC (configuration not stated)	TrxR1 inh 56µM
O=C(NC(=C(Cl)Cl)S(=O)(=O)c1ccc(Cl)cc1)c1ccccc1	TrxR1 inh 45µM (no result: GALK inh)
Cc1ccc(S(=O)(=O)c2nc(S(C)(=O)=O)sc2NCc2ccccc2)cc1	none (no result: GALK inh, PKM2 activator)
COc1cc2[nH]c(=S)nc(NC3CCCCCC3)c2cc1OC	none
Cc1cc(C)cc(OC(=O)CS(=O)c2ccc(C(F)(F)F)cc2[N+](=O)[O-])c1 (configuration not stated)	Anesthetic bind inconclusive, TrxR1 inh inconclusive
O=C(C[n+]1csc2ccccc21)c1ccc(O)c(O)c1	none (no result: mIDH1 inhibitor, Anesthetic bind, GALK inh, PKM2 activator)
COC(=O)c1ccc(C2c3c(-c4ccccc4O)n[nH]c3C(=O)N2Cc2ccncc2)cc1 (configuration not stated)	none (no result: GALK inh, PKM2 activator)
NS(=O)(=O)c1ccc2c(c1)C1C=CCC1C(C1CC=CCC1)N2 (configuration not stated)	Anesthetic bind inconclusive, TrxR1 inh 40µM
CCN1CCN(C(c2ccc(OC)cc2)c2c(O)cc(C)n(CCOC)c2=O)CC1 (configuration not stated)	TrxR1 inh 14µM (no result: GALK inh, PKM2 activator)
CCc1ccc(/C=C2\CN(CC)Cc3c2nc2ccccc2c3C(=O)O)cc1	PKM2 activator 13µM
Cc1cccc(Cn2ncc(Cl)c(Cl)c2=O)c1	Anesthetic bind inconclusive, TrxR1 inh 50µM
CS(=O)(=O)N1CCN(/[N+]([O-])=N/Oc2ccc([N+](=O)[O-])cc2[N+](=O)[O-])CC1	TrxR1 inh 8.91µM (no result: mIDH1 inhibitor, Anesthetic bind, GALK inh, PKM2 activator)
Cc1sc(NC(=O)CSc2n[nH]c(N)n2)c(C#N)c1C	none (no result: Anesthetic bind, GALK inh, PKM2 activator)
Cc1ccc(S(=O)(=O)N2CCN(c3nc(-n4ccnc4)nc4ccccc34)CC2)cc1	none (no result: mIDH1 inhibitor, Anesthetic bind, GALK inh, PKM2 activator)
COc1ccccc1-c1cc(C(F)(F)F)nc(N2CCCC2)n1	none
Oc1cc(O)c(/C=C/c2ccnc3ccccc23)c(O)c1	none (no result: mIDH1 inhibitor, Anesthetic bind, GALK inh, PKM2 activator)
Nc1ccc(C(=O)OCC(=O)NC2CC2)cc1[N+](=O)[O-]	none
O=C1C=CC2=C3c4cc(O)c(O)cc4CC3(O)COC2=C1O (configuration not stated)	TrxR1 inh 16µM (no result: Anesthetic bind, GALK inh, PKM2 activator)
COc1cc2[nH]c(Cl)c([N+](=O)[O-])c2cc1OC	TrxR1 inh 1.4µM
COc1ccc(S(=O)(=O)c2cn(C)c3cc(N4CCOCC4)c(F)cc3c2=O)cc1	none (no result: GALK inh, PKM2 activator)
N#Cc1ccc(-c2ccco2)nc1SCc1ccccc1	TrxR1 inh inconclusive
COc1ccc(C(=O)/C=C/C(=O)N(CC(=O)NC2CCCCC2)Cc2cccs2)c(O)c1	TrxR1 inh 1µM, PKM2 activator 13µM
